The full list was thinned out, with hits kept by preference.
HT1080-NT tox – kills 2HG-producing HT-1080-NT fibrosarcoma cells | HT-1080-NT fibrosarcoma viability, CellTiter-Glo ATP luminescence, 48 h | Potency, µM (series often up to 46.1 µM), for the others: at the highest dose activity, negative = less viability, most hits filed as cytotoxic | hit rate 1.6% among 360,000 | AID 686970;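 note: NT is the 2HG producing partner of a matched IDH1 knockdown line; potency is the fitted concentration of half-maximal effect; 0% = DMSO-treated cells and -100% = media-only wells without cells; nearly all actives have a fitted effect of over 55% in size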
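Read-out is CellTiter-Glo luminescence after 10 minutes at room temperature, following 48 hours' compound treatment of HT-1080-NT cells (750 cells/well, RPMI, 5% FBS, 37 degrees C).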
ALOX12 inh – inhibitors of human 12S-lipoxygenase ALOX12; Potency, µM (highest dose often 108 µM), for inactives: top-dose activity change, negative = inhibition, actives largely listed as inhibitors; AID 1671190; hit rate 1.1% among 580,000; purified 12hLO, xylenol orange hydroperoxide absorbance; note: potency is the fitted concentration of half-maximal effect
Target sequence (P18054 whole entry, looked up): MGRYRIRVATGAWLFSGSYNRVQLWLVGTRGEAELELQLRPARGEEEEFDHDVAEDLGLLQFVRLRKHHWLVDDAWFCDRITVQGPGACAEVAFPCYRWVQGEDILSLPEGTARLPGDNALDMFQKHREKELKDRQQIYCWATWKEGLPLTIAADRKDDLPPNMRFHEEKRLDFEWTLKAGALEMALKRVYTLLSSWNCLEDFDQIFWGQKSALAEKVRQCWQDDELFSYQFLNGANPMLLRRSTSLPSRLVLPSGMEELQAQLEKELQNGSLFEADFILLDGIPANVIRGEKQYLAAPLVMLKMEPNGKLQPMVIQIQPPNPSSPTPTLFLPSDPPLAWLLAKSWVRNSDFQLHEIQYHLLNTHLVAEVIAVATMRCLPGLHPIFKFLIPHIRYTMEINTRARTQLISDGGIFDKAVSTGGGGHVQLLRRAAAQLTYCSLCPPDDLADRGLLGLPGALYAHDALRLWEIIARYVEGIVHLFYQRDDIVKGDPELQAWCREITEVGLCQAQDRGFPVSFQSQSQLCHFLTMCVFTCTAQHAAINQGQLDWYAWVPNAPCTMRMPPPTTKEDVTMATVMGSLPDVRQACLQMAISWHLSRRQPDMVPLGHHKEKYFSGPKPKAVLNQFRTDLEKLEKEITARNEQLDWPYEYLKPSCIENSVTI
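Purified human 12hLO at 150 nM in 25 mM Hepes, 0.01% Triton X-100, pH 7.0, preincubated 15 min at room temperature with compound. Reaction started with 40 uM arachidonic acid, 30 min at room temperature. Hydroperoxide measured by Fe-xylenol orange, 573/405 nm absorbance ratio.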
HT1080 IDH1KD tx – HT-1080 IDH1 knockdown cell toxicity (counter line) | HT-1080 IDH1 knockdown viability, ATP luminescence, 48 h | Potency, µM (highest dose often 46.1 µM), inactives show top-dose activity, negative = toxicity, actives largely listed as cytotoxic | hit rate 2% among 360,000 | AID 686971;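 note: potency is the fitted concentration of half-maximal effect; 0% = DMSO wells and -100% = cell-free medium wells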
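Knockdown cells (IDH1KD HT-1080) received compounds 2 h after plating at 750 cells/well and were kept 48 h at 37 °C in 5% FBS RPMI. A CellTiter-Glo luminescence read gave % activity for curve fitting.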
DT40 TDP1 no CPT – qHTS for Inhibitors of human tyrosyl-DNA phosphodiesterase 1 (TDP1): qHTS in cells in absence of CPT; AID 686978, 2013; hit rate 15% among 420,000; Potency, µM (doses to about 46.2 µM), inactives show top-dose activity change, negative = growth inhibition, usual class: inhibitors; DT40 Tdp1-/- hTDP1 cells, no CPT, ATP luminescence, 48 h; note: potency is the fitted concentration of half-maximal effect; nearly all actives have a fitted effect of over 55% in size
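Readout: luminescence from CellTiter-Glo after 30 min in the dark at RT. Cells: DT40 Tdp1-/- with stable hTDP1, 400/well. Exposure: compounds alone, ≥48 hr, 37 °C.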
IL1B secr inh – blocks inflammasome-driven IL-1 beta release. THP-1 LPS/ATP IL-1B secretion, AlphaLISA, 16 h; hits give low values. activity change, % at 57.5 µM. hit rate 4.7% among 360,000; in the data active = activity change below about -50%; inconclusive = mostly about -30% to -49%
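THP-1 cells pretreated 1 hr with compounds (up to 57.5 uM final), then stimulated with LPS (250 ng/mL final) plus ATP (1.25 mM final); secreted IL-1B measured by AlphaLISA after 16 hr, decreased signal indicating inhibition.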
TDP1 cell CPT – growth inhibition of DT40 Tdp1-/-;hTDP1 cells with camptothecin (screen for TDP1 inhibitors). hit rate 12% among 420,000. chicken DT40 Tdp1-/-;hTDP1 cells + 20 nM CPT, ATP luminescence, 48 h. Potency, µM (highest dose often 46.2 µM), for inactives: top-dose activity change, negative = growth inhibition, actives largely listed as inhibitors; note: potency is the fitted concentration of half-maximal effect; nearly all actives have a fitted effect of over 55% in size
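Cell growth measured by CellTiter-Glo luminescence after a minimum 48 h, 37 C compound exposure with 20 nM CPT in Tdp1-knockout DT40 cells stably expressing hTDP1, seeded 400/well; qHTS titration format.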
An asterisk follows results filed as active; i = inactive; ? = inconclusive; . = no result shown; [ ] = dose if it differs, or a comment. Unless noted, calls come from the whole dose curve; as a rule, active = well fitted curve in the direction sought with a large enough effect; inconclusive = small, poorly fitted or top-dose-only effect, or another doubt; inactive = no such curve, though single readings can be large; an effect the other way counts as inactive or inconclusive. Unless noted, % is set by controls: 0 for no effect and ±100 for the full control effect.

SMILES | HT1080-NT tox | ALOX12 inh | HT1080 IDH1KD tx | DT40 TDP1 no CPT | IL1B secr inh | TDP1 cell CPT
CCOC(=O)c1cnc2c(ccc3ccccc32)c1NCCN(C)C | -20% | 0% | -6% | ? | -58* | ?
CNC(=O)c1cn2c(n1)CN(S(=O)(=O)c1cccc(OC)c1)CC2 | . | 15%[6.33 µM] | . | . | . | .
COc1cc(OC)c(Nc2ncnc3onc(-c4cccc(Cl)c4)c23)cc1Cl | . | -9% | . | -1% | . | 9%
Cn1sccc1=O | ? | -3% | ? | 2.9µM* | -53* | 2.9µM*
COc1ccc(C(=O)OCC(=O)c2cc(OC)ccc2OC)cc1 | . | 3% | . | . | . | .
CC(C)(C)CC(=O)NCC(O)c1ccc(Cl)cc1 (centres undefined) | . | 4% | . | . | . | .
O=C(CSc1nc(-c2ccccc2)nc2c1Cc1ccccc1O2)N1CCCCC1 | . | -20% | . | 12µM* | . | 10µM*
COc1cccc(C(N)c2nc(-c3csc4ccccc34)cs2)c1 (centres undefined) | ? | . | ? | 2.9µM* | 74 | 3.7µM*
O=[N+]([O-])c1cccc(-c2nnc(-c3ccccc3)o2)c1 | 20% | 0% | 27% | -35% | 3 | -2%
CCc1sc(C(=O)OCC(=O)c2ccc(OC)cc2OC)cc1C | . | 3% | . | . | . | .
N#C/C(=C\Nc1ccc2c(c1)OCCO2)c1nc(-c2ccccc2)cs1 | 15% | -10% | 11% | ? | 24 | ?
COc1ccc([C@H]2/C=C\CN(C(=O)c3ccccc3)[C@@H](C)C(=O)N2Cc2ccc(F)cc2)cc1 | -7% | 9% | -18% | 23µM* | 0 | ?
S=c1[nH]nc(-c2ccncc2)n1/N=C/C(Cl)=C\c1ccccc1 | ? | ? | ? | 8.2µM* | -63* | 13µM*
CCC(O)c1cnc(OCc2ccccc2)nc1OCc1ccccc1 (centres undefined) | -24% | -4% | -23% | 18µM* | 0 | ?
Cc1ccc(NC(=O)Nc2nnc(N(C)C3CCCCC3)s2)c(Cl)c1 | . | -29% | . | ? | . | 16µM*
C(#Cc1ccc(C#CCN2CCCC2)cc1)CN1CCCC1 | 2% | 17% | 2% | 21µM* | -15 | ?
Cc1nc2sc3c(c2c(=O)n1NC(=O)CCBr)CCCC3 | -26% | -9% | -14% | 18µM* | -10 | 18µM*
O=C(CCC1N=C2c3ccccc3N=C(SCc3cccc(Cl)c3)N2C1=O)NCCc1ccccc1 (centres undefined) | . | -23% | . | ? | . | ?
CC1c2ccccc2SC(CCCN(C)C)c2ccccc21 (centres undefined) | ? | -5% | ? | ? | -52* | 16µM*
CC(C)CN(c1ccccc1)S(=O)(=O)c1nnc(NC(=O)C2CCCCC2)s1 | . | 18% | . | ? | . | 5.2µM*
CCOc1cc(/C=C/c2cc(C(F)(F)F)[nH]c(=O)n2)ccc1O | ? | ? | ? | ? | -63* | ?
COc1ccc(NC(=C(C#N)C#N)C(F)(F)Cl)cc1 | . | -11% | . | . | . | .
Cc1cc(=O)oc2cc(OCC(=O)N(C)C3(C#N)CCCCC3)ccc12 | . | 4% | . | . | . | .
COc1ccc(NC(=O)COc2cccc3c2CCN(C)C3=O)c(OC)c1 | -1% | i | 0% | ? | 0 | 13µM*
COc1cccc(-n2nnc3c(=O)n(Cc4cccc(F)c4)cnc32)c1 | -19% | -18% | 1% | -8% | -55* | ?
SMILES | HT1080-NT tox | ALOX12 inh | HT1080 IDH1KD tx | DT40 TDP1 no CPT | IL1B secr inh | TDP1 cell CPT
O=C(CCC1N=C2c3ccccc3N=C(SCc3ccc(F)cc3)N2C1=O)N1CCN(c2ccccc2)CC1 (centres undefined) | . | -10% | . | 26µM* | . | ?
COc1ccc(/C=C/c2c(-c3ccc(OC)cc3)oc(=O)c3cc(OC)c(OC)cc23)cc1 | -3% | -18% | 10% | ? | 25 | ?
Cc1nn(C)c2c1c(C(F)(F)F)cc(=O)n2C(C)C(=O)NCc1ccccc1Cl (centres undefined) | . | -3% | . | -5% | . | -15%
COC(=O)C1=CNC=C(C(=O)OC)C1c1ccc(F)c(F)c1 | . | 41% | . | . | . | .
COc1ccc(N(C)S(=O)(=O)c2cccc(C(=O)N3CCN(c4cccc(C)c4C)CC3)c2)cc1 | 7% | 49% | 1% | 16µM* | ? | ?
COc1ccc(CNS(=O)(=O)NCc2ccc(C)cc2)cc1OC | 1% | -2% | -14% | 16µM* | 22 | ?
COc1ccc(C(=O)N/N=C/C(Br)=C/c2ccccc2)cc1 | -11% | -7% | -13% | 15µM* | -58* | 13µM*
CCc1nc(N)nc(N)c1-c1ccc(Cl)c(N=[N+]=[N-])c1 | ? | ? | 2.9µM* | 1.8µM* | -3 | 5.2µM*
CCN(CC)C(=O)C1=C(C)N(Cc2ccc(OC)cc2)C(=O)C(CC(=O)NCc2cccc3ccccc23)C1 (centres undefined) | -11% | -29% | -2% | 23µM* | -3 | ?
COc1ccc(-c2cc(C(F)(F)F)n3nc(C(=O)N4CCN5CCCC5C4)cc3n2)cc1OC (centres undefined) | -1% | 1% | -6% | ? | -24 | ?
COc1ccc(-c2nc3ccc(C)cn3c2Cc2cccc(Cl)c2)cc1OC | ? | ? | 18µM* | 18µM* | 0 | ?
CC1=C[C@@H](CNC(=O)NCc2ccccc2)[C@H](C(C)C)C[C@H]1CC(=O)NCc1cccnc1 | . | -11% | . | . | . | .
O=C(O)c1cccc(-n2c(/C=C/c3ccccc3)nc3ccccc3c2=O)c1 | 0% | ? | -3% | ? | 5 | ?
CSc1ccc(-c2nc3cccc(C)n3c2Nc2ccc(Cl)cc2)cc1 | . | -37% | . | 7.3µM* | . | 9.2µM*
Cc1ccc2oc(C(=O)NCC(c3cccs3)N3CCOCC3)c(C)c2c1 (centres undefined) | . | -5% | . | . | . | .
CCOC(=O)c1cccc(NC(=O)CSc2nc3ccccc3c(=O)n2CCOC)c1 | 4% | -15% | 0% | 21µM* | -3 | ?

Screening results from PubChem.
